The whole screen tested about 69,000 compounds, of which about 8,600 (12%) showed an effect of 50% or more. The sample holds strong results, similar compounds and a random draw of the others, so the mix is not that of the screen.

Here are results for 102 compounds from ChEMBL document CHEMBL4513216, “Probing the Open Global Health Chemical Diversity Library for Multistage-Active Starting Points for Next-Generation Antimalarials” (ACS Infect Dis, 2020).

This test concerns Plasmodium berghei. The test can be described thus: Screen against P. berghei liver stage (PbLuc), transformed with Luciferase, at 10uM. The settings on record: tested at 10 uM. It is filed as functional, HepG2.
`CN(C)c1ncc(C2Nc3cc(Cl)ccc3C3=NCCCN32)cn1` (configuration not stated): the INHIBITION was 48.4%.

On to `Cc1nnc(N2CC[C@H]3C[C@H](C(=O)N(C)C)O[C@@H]3C2)s1`, for which the INHIBITION came to 88.2%. With `Cc1cn[nH]c1C1CCCN1Cc1ccc(F)c(F)c1` (configuration not stated) the figure was 15.5%; with `Cc1cc(C(=O)N[C@H]2COC[C@@H]2N2CCOCC2)c2ccc(F)cc2n1`, 55.4%. The figure for `CCCc1n[nH]c(C2CN(Cc3nnc(C4CCC4)o3)CCO2)n1` (configuration not stated) is -25.8%. The figure for `O=C1CC2(CCCNC2)C(=O)N1Cc1ccccc1` (configuration not stated) is 27.4%. `C=C(C)CN(CC)C(=O)c1cc(F)ccc1N1CCN(C)CC1`: the INHIBITION is reported as 19.8%.

With `CC(C)CCC(=O)Nc1ccc2oc(=O)n(CCN(C)C)c2c1`, the INHIBITION is on record as -34.8%. The figure for `Cc1noc(C)c1C(=O)N1C[C@H]2CCC[C@@]2(COc2ccccn2)C1` is 34.7%; for `N#CCC(=O)NCc1nnc2n1CCN(Cc1cccs1)C2` it is 0.164%; for `Cc1nc(C)c(C(C)NCc2c(C)nn(CC(C)C)c2N(C)C)s1` (configuration not stated) it is 50%. With `Cc1cnn(CC2CN(Cc3nc4ccccc4n3C)CCO2)c1` (configuration not stated) the figure was -43.6%; with `Cc1nc(C)n(CC2CCCN2CC(=O)Nc2c(C)n[nH]c2C)n1` (configuration not stated), 29.305%; with `Cc1noc(C)c1CN1CCc2ncc(CN(C)C)n2CC1`, 57.1%.

Turning to `CN(Cc1cc2n(n1)CCNC2)Cc1noc(C2CCC2)n1`, the INHIBITION is recorded as 51%. With `N#Cc1cccc(CN2C(=O)C3(CCNCC3)Nc3ccccc32)c1` the figure was 25.5%; with `Cc1cnn(CC2CN(Cc3cccc(OCC(N)=O)c3)CCO2)c1` (configuration not stated), -2.4%. As to `Cc1noc(C2CN(S(C)(=O)=O)Cc3ccnn3C2)n1` (configuration not stated), the INHIBITION came out at 50.7%. `CC(C)Cn1cc2nc(N3CCCC(C)C3)[nH]cc-2c1=O` (configuration not stated): the INHIBITION is -40.4%.

`CCS(=O)(=O)N1C[C@@H](c2ccccc2)[C@@]2(CCNC2=O)C1`: the INHIBITION was 48.4%. The figure for `COCCC(=O)N1CCC2(CCN(Cc3ccc(OC)c(F)c3)C2)C1` (configuration not stated) is -10.3%; for `COCCN1CCO[C@H]2CN(C(=O)c3ccncc3F)C[C@H]21` it is -52.3%. For the compound `CC1NC(=O)COC12CCN(C(=O)Cc1ccsc1)CC2` (configuration not stated), the INHIBITION is -28.6%. The figure for `Cc1c(NC(C)C(C)C)cccc1C(=O)NCc1ccnn1C` (configuration not stated) is 62.7%; for `CC(C)c1nnc2n1CCN(Cc1cc(Cl)c3c(c1)OCO3)C2` it is 33.7%. With `CC(C)(C)C(=O)NCCC(=O)NCCc1ccn(-c2ccccc2)n1` the figure was 23.4%; with `Cc1csc(N2CCC(CCN3CCCC3=O)CC2)n1`, -40.5%; with `Cc1cc(N2CCCC2c2nccnc2C)ncn1` (configuration not stated), 26.8%. On to `CC(NCc1ccccn1)c1cc2c(cc1Br)OCCO2` (configuration not stated), for which the INHIBITION was 47.4%. As to `O=C(Cc1ccsc1)N1C[C@@H]2COC[C@]2(COCc2cccnc2)C1`, the INHIBITION is 30.3%. For the compound `COc1ccc(-c2nccnc2C2CCN(C(C)=O)CC2)cc1`, the INHIBITION is 40.9%.

For `CCCc1nc(N(C)CCc2noc(C(C)C)n2)c2cnn(C)c2n1`, the INHIBITION is given as 42.3%. The figure for `Cn1cncc1CN1CCC2(CC1)COCCN(S(C)(=O)=O)C2` is 4.68%; for `CNc1cc2c(nn1)CCN(C(=O)c1ccc3c(c1)CCC3)C2` it is 27.4%. Turning to `Cc1ccc(C)c(OCC(O)Cn2ncc3cnn(C)c(=O)c32)c1` (configuration not stated), the INHIBITION is -28.9%. For the compound `CCc1oc(C(=O)N2CC[C@@H]3CC[C@H](C2)N3)cc1CN(CC)CC`, the INHIBITION amounted to 29.4%. The figure for `Fc1ccc(NCc2ncc[nH]2)cc1Br` is 58.1%. Take `Cc1ccccc1C(Nc1ncnc2c1CCNC2)c1ccccc1` (configuration not stated): the INHIBITION is recorded as 36.8%. Regarding `CCC1=NN2C(=N)C(=Cc3cccn3-c3ccc(Br)cc3)C(=O)N=C2S1`, the INHIBITION was 65.4%.

As to `N#Cc1ccc(N2CCC3(CCC(=O)N3CCN3CCCC3)CC2)nc1`, the INHIBITION is 68.4%. With `Cc1cnc(CN(Cc2ccc(C#N)cc2F)C2CCN(C)C2)o1` (configuration not stated) the figure was -40.7%; with `Fc1cccc(-c2nc(CN3CCCC3Cn3cncn3)co2)c1` (configuration not stated), 7.12%. The figure for `CC(=O)NS(=O)(=O)c1ccc(F)c(C(F)(F)F)c1` is 54.7%; for `CC(SCC(=O)NC(N)=O)c1ccccc1F` (configuration not stated) it is 24.7%.

On to `CN(Cc1ccc2nsnc2c1)C(=O)Cn1ncc(N(C)C)cc1=O`, for which the INHIBITION was 5.46%. For the compound `CNC(=O)CCNC(=O)c1cc(C)n(-c2cccc(OC)c2)c1C`, the INHIBITION is 11.2%. With `Cc1nccn1-c1ccc(NC(=O)C2CCCN2CC2CC2)cc1` (configuration not stated) the figure was 55.4%; with `CCn1c(CC2CCN(C(=O)c3cc(CC(C)C)on3)CC2)n[nH]c1=O`, 51.7%.

In the case of `CS(=O)(=O)CCCNC1CCCN(Cc2noc(C3CC3)n2)C1` (configuration not stated), the INHIBITION came out at 19.5%. The figure for `N#Cc1nccnc1NC1CCN(c2ccccc2OC(F)F)C1` (configuration not stated) is 36.5%; for `Cc1nc(C2CCCN2C(=O)Cc2ccc(F)cc2)nc(O)c1C` (configuration not stated) it is -10.5%. The figure for `CN1CCN(c2cc(CNC(=O)Cn3cccn3)ccn2)CC1` is 37.8%; for `Cc1nc(C)n(CC2CCCN2CC(=O)NCCC#N)n1` (configuration not stated) it is 8.38%.

Consider `CC(C)CCN1C[C@H]2CCN(C(=O)NC3CCCC3)CC[C@H]2S1(=O)=O`, for which the INHIBITION was 37.1%.

For `CNc1ncc(CN(C)Cc2cc3n(n2)CCNC3)cn1`, the INHIBITION is on record as -99.3%. Consider `COCCNc1ncc(-c2cccc(F)c2)c(-c2nccn2C)n1`, for which the INHIBITION is recorded as 25.8%. The figure for `COCCc1nnc(NC(=O)Cc2ccccc2Cl)o1` is 35.1%.

As to `Cc1c(-c2ccccc2)ncn1CCCNc1cccnc1`, the INHIBITION is 22.7%.

For the compound `Cc1cccc(CN2C(=O)C[C@H]3[C@@H]2CCN3CC2CC2)n1`, the INHIBITION is recorded as -14.3%. Take `CN(C)c1ncccc1C(=O)N1CCc2c(ncn2C2CC2)C1`: the INHIBITION was found to be -10.785%. In the case of `CCn1nc(Br)nc1Sc1ccccc1NC(C)=O`, the INHIBITION was 12.4%. With `FCCOc1cccc(NCc2c[nH]nc2-c2cccnc2)c1` the figure was 34.6%; with `CCc1n[nH]c(=O)c(C(=O)N2CCSCC2)c1CC`, 39.3%; with `CCOC(=O)c1cnn(C2CCN(C(=O)CC3C=CCC3)CC2)c1N` (configuration not stated), 29.8%. Turning to `CN(Cc1ccccn1)C1CCCN(Cc2noc(C3CC3)n2)C1` (configuration not stated), the INHIBITION is listed as 16.9%. With `CO[C@@H]1CO[C@@]2(CCCN(S(=O)(=O)c3ccccc3)C2)C1`, the INHIBITION was determined as 40.4%. With `Cc1nc(CN2CC[C@@H]3[C@@H](CCC(=O)N3CCc3c[nH]cn3)C2)co1` the figure was 44.8%; with `CN(Cc1cccnc1)CC1CC12CCCC2` (configuration not stated), 60.9%. In the case of `CC(C)CCNc1nc(C(=O)NC2CC2)cs1`, the INHIBITION was determined as -30%. `CC(=O)c1ccc(C(=O)N2CCC(c3cc(O)nc(C)n3)CC2)s1`: the INHIBITION was 8.24%. The figure for `CC(C)c1noc(CCC(=O)N2CCSCC2)n1` is 51.8%; for `Cc1ccc(-c2nc(CN3CCCC(Cn4cncn4)C3)no2)cc1` (configuration not stated) it is -28.3%; for `CC(C)(N)C(=O)N1CCCC(c2cncc(Oc3cccnc3)n2)C1` (configuration not stated) it is 41.2%. With `COCc1nc(C(=O)N2CCCC(n3ccnc3)C2)cs1` (configuration not stated) the figure was 59%; with `COCc1cc(O)nc(C2CCCN(Cc3ccc(F)cc3)C2)n1` (configuration not stated), 39.7%; with `CN(C)CCN1C(=O)CCC12CCN(C(=O)CC1CC1)CC2`, -12.2%. With `O=C(NCCOc1ccc(Cl)cn1)Nc1ccccn1`, the INHIBITION turned out to be -34.8%.

In the case of `Cn1cnnc1C1CCCN(C(=O)c2cc(Cl)cc(Cl)c2)C1` (configuration not stated), the INHIBITION amounted to 11.6%. The figure for `Cc1cc(N)nc(SC2CCN(c3ccccc3F)C2=O)n1` (configuration not stated) is 56.5%; for `CCN(C(=O)COc1nc(Cc2ccc(F)cc2)no1)C1CC1` it is -50.7%; for `N#Cc1c(N)nc2c(c1-c1c[nH]nc1C1CCCCC1)CC(N)CC2` (configuration not stated) it is -2.43%. The figure for `Cc1ncsc1CCN(C)C(=O)CN1CCOC1=O` is 61.8%; for `CC(C)(C)Oc1ccncc1NCc1cscn1` it is 70.3%. The figure for `CCn1ccnc1CN1CCN(C(C)C(=O)NC2CCCC2)CC1` (configuration not stated) is 36.85%; for `CC(C)N(Cc1ccc(C#N)cc1)C(=O)Nc1ccccn1` it is 54.3%. Take `Cc1cccc(C(=O)N2CCSCC2)c1NC(=O)c1cccnc1`: the INHIBITION amounted to 45%.

With `O=C(Cc1ccc2c(c1)OCO2)N1CCN(c2ccncc2)CC1`, the INHIBITION worked out at 49%. Consider `COc1ccc(N2CCN(C(=O)C(C)n3cc(Br)cn3)CC2)cc1` (configuration not stated), for which the INHIBITION came out at 30%. With `O=C(c1ccnnc1)N1CCC2(CC1)CN(c1ccccn1)CCO2` the figure was 33.4%. Turning to `CC(=O)N1CC(Cc2nccc3ccn(C)c23)C1`, the INHIBITION is 47.2%.

For the compound `CCOc1ccccc1CN1CCc2nc3ccsc3c(=O)n2CC1`, the INHIBITION is 49.6%. Turning to `C=C(C)Cn1nc(C)c(CN2CCN(C3CCCCC3)C(=O)C2)c1C`, the INHIBITION was determined as 13.85%. `Cc1csc(C(Cc2ccsc2)NC(=O)CN(C)Cc2cccnc2)n1` (configuration not stated): the INHIBITION was 42.6%. As for `COc1ccc(C(=O)N2CCN(c3cc(CCN)nc(C)n3)CC2)cc1`, the INHIBITION came out at 38.5%.

On to `O=c1[nH]c2nc(N3CCCCCC3)ncc2c(=O)n1-c1cccc(F)c1`, for which the INHIBITION is on record as 21.7%. Regarding `COc1cccc(OCC(=O)N2CCCSCC2CN2CCOCC2)c1` (configuration not stated), the INHIBITION worked out at 44.9%. The figure for `Cc1ccc(CN2C(=O)CCC2C(=O)Nc2cnn(C)c2)o1` (configuration not stated) is 36.7%. In the case of `CCOCC(=O)NCCC(O)c1ccoc1` (configuration not stated), the INHIBITION stood at 31.3%. The figure for `NC(=O)NC(=O)CCN1CCC(C(=O)c2cc(F)ccc2F)CC1` is 40.5%. Turning to `Cc1noc(C)c1CN(C)CCC(=O)N1CCc2sccc2C1`, the INHIBITION came out at 0.932%. The figure for `Cc1cc2ccccc2n1CCC(=O)N1CCCC(O)(CN(C)C)CC1` (configuration not stated) is -60.9%. With `Cc1oncc1C(=O)N1C[C@H]2CCCC(N(C)Cc3cccs3)[C@H]2C1` (some centres not stated), the INHIBITION was 21.6%.
